The panel holds about 83,000 compounds, 20% with a hit somewhere; the sample as a whole holds those more often.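 How to read the values: 0–100, growth inhibition (40 = 60% inhibited); 0, no net growth; -100 to 0, cell death (-40 = 40% of starting cells died; -100 = all dead).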 Values without a mark were called inactive. Calls of active or inactive are those of the source. How the source made its calls: active means growth percent below 10; inactive means the rest.
system: HL-60(TB) leukemia; assay: NCI-60 one-dose screen, 48 h (100 = growth as untreated, 0 = no growth, -100 = all killed); conditions: 10 µM unless noted

Row | SMILES | growth
1 | C#Cc1ccc(NC(=O)c2ccc(/C=C/C(=O)c3nccn3C)cc2)c(F)c1 | 7.29% (active)
2 | COc1ccc(-n2c(SCc3n[nH]c(=S)o3)nc3ccc(Cl)cc3c2=O)cc1 | 109%
3 | NC/C(=C/F)COc1ccc2nc(NCc3cccnc3)oc2c1 | 125%
4 | Cc1ccccc1NC(=O)Nc1nc2ccc([N+](=O)[O-])cc2s1 | -27.7% (active)
5 | NC(=O)n1c(=O)n(-c2cccc(C(F)(F)F)c2)c(=O)c2cc(-c3ccc(F)cc3F)ccc21 | -49.4% (active)
6 | CC(C)NC(=O)c1cc(-c2ccc(NC(=O)Nc3ccc(F)cc3)cc2)nc2cccnc12 | 105%
7 | Cc1ccc2c(n1)C(=O)C(Cl)=C(Nc1ccccc1C(=O)OC(C)(C)C)C2=O | -32.7% (active)
8 | CCCC(=O)NC(c1cccnc1)c1cc(C(C)=O)c2cccnc2c1O (stereo not given) | 24.9%
9 | CCOC(=O)Nc1ccc2c(ccn2C(=O)c2cccc(F)c2)c1 | 12.3%
10 | Cc1ccc(CSc2nc(-c3ccc(Cl)cc3)c(C#N)c(N3CCNCC3)n2)cc1 | 43.3%
11 | Cc1[nH]nc2ccc(-c3nc4cnc(N5CCN(C)CC5)cn4c3Nc3ccc(F)cc3Br)cc12 | -29.6% (active)
12 | CN1CCN(Cc2ccc(NC(=O)c3cncc(C#Cc4cnc5ccc(NC6CCOCC6)nn45)c3)cc2C(F)(F)F)CC1 | -45.2% (active)
13 | CC[C@H](CO)Nc1ccc2ncc(C#Cc3cncc(C(=O)Nc4ccc(CN5CCN(C)CC5)c(C(F)(F)F)c4)c3)n2n1 | -46.3% (active)
14 | CCOC(=O)c1c(Nc2ccccc2)nn2c(-c3cccs3)ccnc12 | 74.9%
15 | CC(=O)Oc1ccccc1C(=O)Nc1cc(C(C)C)ccc1C | -28.4% (active)
16 | CN1CCN(Cc2ccc(NC(=O)c3cncc(C#Cc4cnc5ccc(NCCO)nn45)c3)cc2C(F)(F)F)CC1 | -12.1% (active)
17 | Cc1ccc2sc3c(c2c1)OC(N)=C(C#N)C3c1cccc(F)c1 (stereo not given) | -0.493% (active)
18 | N#Cc1c(-c2ccc(Cl)cc2)nc2c(-c3ccccc3)c(Nc3ccccc3)nn2c1N | 91.3%
19 | C#Cc1nc(C2=C(C)C(OC(C)=O)/C(=N/OC(C)=O)C2)cs1 (stereo not given) | -43.9% (active)
20 | CN(c1ccc(F)cc1)S(=O)(=O)c1ccc(-c2cnc(C3CC3)o2)cc1 | -15.8% (active)

Row | SMILES | growth
21 | COc1cc2cc(Oc3ccc(NC(=O)c4cccc(C(F)(F)F)c4)cc3)c(C)nc2cc1OCCN(C)C | 97.2%
22 | NS(=O)(=O)c1ccc(-n2cc(CC=O)nn2)cc1 | 105%
23 | COc1cc(-c2nnc(SCc3ccc(O)c4ncccc34)n2-c2ccccc2)cc(OC)c1OC | -17.8% (active)
24 | CNC(=O)c1cc(-n2ccc3cc(NC(=O)Nc4ccc(N5CCN(C)CC5)c(C(F)(F)F)c4)ccc32)ccn1 | 65.8%
25 | CC(C)N=C(N/C(N)=N/c1nc2ccccc2s1)NC(C)C | 41.7%
26 | N/C(=N\C(N)=N\c1nc2ccccc2s1)c1ccc(C(F)(F)F)cc1 | 53.6%
27 | CC1=C(C)C(=O)C(Nc2ccc(C)cc2)=C(Br)C1=O | 68.6%
28 | NS(=O)(=O)c1ccc(Nc2nc(N/N=C/CCc3ccccc3)nc(Nc3ccccc3)n2)cc1 | 107%
29 | C=C=COc1cccc(/C(N)=N/C(N)=N/c2nc3ccccc3s2)c1 | 97.8%
30 | CC1(C)CC[C@]2(C(=O)N3CCOCC3)CC[C@]3(C)C(=CC[C@@H]4[C@@]5(C)C/C(=C/c6ccccn6)C(=O)C(C)(C)[C@@H]5CC[C@]43C)[C@@H]2C1 | 6.91% (active)
31 | COC[C@]12CCC(C)(C)C[C@H]1C1=CC[C@@H]3[C@@]4(C)CCCNC(C)(C)[C@@H]4CC[C@@]3(C)[C@]1(C)CC2 | -65.3% (active)
32 | N#Cc1cccc(NC(=O)c2cc(-c3ccc(F)cc3F)ccc2O)c1 | -29.2% (active)
33 | C=CCn1c(SCC(=O)Nc2ccc(C(=O)/C=C/c3ccc(C)cc3)cc2)nnc1-c1c[nH]c2ccccc12 | 98.4%
34 | CCOC(=O)c1c(NC(=O)c2cccc(C(F)(F)F)c2)sc2cc(O)ccc12 | 46.9%
35 | COc1ccc2oc3c4[nH]c5ccccc5c4c4c(c3c2c1)C(=O)N(O)C4=O | 102%
36 | CC(=O)Nc1nc(C)c(-c2csc(Nc3ccccc3)n2)s1 | 33.6%
37 | O=C(Oc1ccc2ccc(=O)oc2c1)c1ccc(Cl)cc1 | 106%
38 | CNC(=O)c1cc(N2CCc3cc(NC(=O)Nc4ccc(N5CCOCC5)c(C(F)(F)F)c4)ccc32)ccn1 | 13%
39 | C#CCN(C)CCCOc1ccc(NCc2ccc(C(=O)NO)cc2)cc1Cl | 12%
40 | CCN1C(=S)N(CC)C2C1N=C(SC)N2/N=C/C=C/c1ccccc1[N+](=O)[O-] (stereo not given) | 84.3%
